# UBC13 inh: blocks human UBC13 polyubiquitin chain formation. TR-FRET. actives 0.47% (n = 330,000). AID 485273. inhibition, % at 20 µM; in the data active = inhibition above about 45%, passing the limit was not always enough
# RAD54 inh: inhibitors of human RAD54 branch migration; RAD54 Holliday junction branch migration, FAM/BHQ fluorescence; actives 0.14% (n = 360,000); AID 602329; inhibition, % at 10.4 µM;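 active = mean normalized replicate activity at least 40 and at least half of replicates scoring 40 or more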;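 also: inhibitors cause a drop in the FAM fluorescence signal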
# FID counter: counter-screen for HCV NS3 helicase inhibitors: DNA intercalator displacement | actives 0.17% (n = 290,000) | AID 1845 | DNA fluorescent intercalator displacement, fluorescence | inhibition, % at 7.9 µM; in the data active = inhibition above about 37%;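 also: higher means more ethidium bromide displaced from hairpin DNA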
# beta cell repl: inducers of beta-cell replication in MIN6 cells. AID 2380. MIN6 cells proliferation, ATPlite luminescence, 48 h; cells starved in 0.2% serum; 100% = growth in 10% serum. actives 0.29% (n = 330,000). proliferation, % at 10 µM;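 active = compounds whose signal lies at least 3.5 SD above the mean of all wells on their plate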
# RAD52 inh: RAD52 (human) annealing inhibition; P43351; recombinant RAD52 DNA annealing, FRET fluorescence; inhibition, % at 18.7 µM; actives 0.46% (n = 360,000); AID 651710;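 active = every replicate showing at least 50% inhibition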
# PREPL inhibitor: inhibitors of human prolyl oligopeptidase-like enzyme PREPL; actives 0.68% (n = 320,000); AID 2751; Q4J6C6; inhibition, % at 5.96 µM; recombinant PREPL, fluorescence polarization activity-based probe; in the data active = inhibition above about 43%
# Target sequence (Q4J6C6 whole entry, looked up): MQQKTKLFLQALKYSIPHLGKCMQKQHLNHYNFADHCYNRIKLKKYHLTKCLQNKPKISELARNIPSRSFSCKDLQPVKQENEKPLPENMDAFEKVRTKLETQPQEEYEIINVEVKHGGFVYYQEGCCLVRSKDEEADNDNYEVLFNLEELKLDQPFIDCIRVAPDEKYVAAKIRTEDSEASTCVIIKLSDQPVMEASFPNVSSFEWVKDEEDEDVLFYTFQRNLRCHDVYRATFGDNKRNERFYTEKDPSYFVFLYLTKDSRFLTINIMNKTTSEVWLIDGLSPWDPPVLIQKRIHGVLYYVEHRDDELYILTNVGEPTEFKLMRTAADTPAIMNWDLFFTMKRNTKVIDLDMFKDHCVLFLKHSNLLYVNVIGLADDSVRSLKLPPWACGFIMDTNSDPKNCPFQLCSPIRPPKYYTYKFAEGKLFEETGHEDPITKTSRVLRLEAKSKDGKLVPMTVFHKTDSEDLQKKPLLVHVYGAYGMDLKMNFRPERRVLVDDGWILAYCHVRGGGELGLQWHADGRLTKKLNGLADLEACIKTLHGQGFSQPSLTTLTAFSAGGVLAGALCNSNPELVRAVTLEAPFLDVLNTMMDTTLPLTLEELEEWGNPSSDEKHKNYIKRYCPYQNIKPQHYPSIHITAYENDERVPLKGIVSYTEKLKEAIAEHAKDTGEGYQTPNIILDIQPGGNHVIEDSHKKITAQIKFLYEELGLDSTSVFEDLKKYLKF
# Hits are given with their value; n = inactive; x = no result given; ! = not confirmed by another sample. The list is not random: actives were taken first. Their share in the collection is about 1.3%.
SMILES,UBC13 inh,RAD54 inh,FID counter,beta cell repl,RAD52 inh,PREPL inhibitor
Cc1ccc2[nH]c3c(NCCN4CCOCC4)ncnc3c2c1,n,n,n,n,x,x
COc1ccc2c3c(n(C)c2c1)[C@H](CO)NCC31CCN(Cc2ccc(-c3ccccn3)cc2)CC1,x,x,x,x,82,x
Cc1noc(C)c1S(=O)(=O)N(C)C[C@@H]1OCCCC[C@H](C)Oc2ccc(NS(=O)(=O)c3cccs3)cc2C(=O)N([C@@H](C)CO)C[C@H]1C,x,n,x,x,64,x
Cc1cc(N2CCOCC2)nc2ccc(NC(=S)NCCN(C)C)cc12,n,n,52,n,n,n
COc1ccc(-c2noc(CCC(=O)NC3CCN(Cc4ccccc4)CC3)n2)cc1,n,x,n,n,x,n
COc1ccc(S(=O)(=O)N[C@@H]2C=C[C@@H](CC(=O)N3CCC(Cc4ccccc4)CC3)O[C@H]2CO)cc1,x,n,x,x,n,x
CCOC(=O)c1ccc(S(=O)(=O)N2CCC(N3CCCCC3)CC2)cc1,47,n,n,n,n,n
COc1cccc(CN2[C@H](CO)[C@@H](c3ccccc3)C23CN(Cc2ccccc2OC)C3)c1,x,x,x,x,n,x
CC(C)C#Cc1ccc2c(c1)O[C@@H](CN(C)Cc1cccnc1)[C@@H](C)CN([C@H](C)CO)S2(=O)=O,x,n,x,x,n,x
CCCCC1=CC2=C(c3ccco3)C(=O)C(C)(OC(=O)c3ccc(OC)cc3)C(=O)C2=CN1CCCCO (stereo not given),n,n,x,n,n,n
COc1ccc2c3c(n(C)c2c1)[C@@H](CO)NCC31CCN(Cc2ccc(-c3ccccn3)cc2)CC1,x,x,x,x,83,x
C[C@@H]1CN([C@H](C)CO)S(=O)(=O)c2ccc(C#CC3CC3)cc2O[C@@H]1CN(C)C(=O)c1ccccc1,x,n,x,x,n,x
C[C@H]1CN([C@@H](C)CO)C(=O)Cc2cc(NC(=O)C3CC3)ccc2O[C@H]1CN(C)S(=O)(=O)c1cccs1,x,n,x,x,n,x
Cc1cc(C)cc(NC(=O)[C@H](Cc2c[nH]c3ccccc23)NC(=O)[C@@H]2Cc3ccccc3CN2)c1,n,n,40,n,n,n
O=C(NCc1ccccc1)c1cc(-c2ccncc2)nc2ccccc12,n,n,n,n,n,n
CCc1ccc(/C=C2/Sc3ccccc3N(CC(=O)NCCCN3CCOCC3)C2=O)cc1,n,n,54,n,n,n
O=S(=O)(c1ccc(F)cc1)N1CCCCN2[C@H](CO)[C@@H](c3ccc(-c4ccccc4F)cc3)[C@H]2C1,x,n,x,x,56,x
COc1ccc2c3c(n(C)c2c1)[C@@H](CO)NCC31CN(Cc2ccc(-c3ccccn3)cc2)C1,x,x,x,x,96,x
CCN(CC)CCNC(=O)c1ccc(NC(=O)c2cn(-c3ccccc3)nc2-c2cccs2)cc1,103,x,n,n,n,n
COc1ccc(-c2ccc(C3[C@H]4CNC[C@@H]3N4C(=O)Nc3cccc(OC)c3)cc2)cc1 (stereo not given in full),x,x,x,x,67!,x
O=C(Nc1ccc(F)cc1)N1CCCCN2[C@H](CO)[C@@H](c3ccc(-c4ccccc4F)cc3)[C@@H]2C1,x,n,x,x,n,x
CC(C)C#Cc1cnc2c(c1)C(=O)N([C@@H](C)CO)C[C@H](C)[C@H](CN(C)C(=O)c1cnccn1)O2,x,n,x,x,n,x
C[C@H]1CCCCO[C@H](CN(C)Cc2ccc3c(c2)OCO3)[C@@H](C)CN([C@@H](C)CO)C(=O)c2cc(NC(=O)c3ccncc3)ccc2O1,x,n,x,x,n,x
COc1ccc(CNc2ccc(N3CCN(C(C)=O)CC3)cc2)cc1OC,x,n,x,x,n,x
CN(C)c1ccc(C(CNC(=O)c2ccc(C#N)cc2)c2c[nH]c3ccccc23)cc1 (stereo not given),n,n,n,n,n,65
SMILES,UBC13 inh,RAD54 inh,FID counter,beta cell repl,RAD52 inh,PREPL inhibitor
COc1cccc(NC(=O)N2[C@@H]3CNC[C@H]2C3c2ccc(-c3cccnc3)cc2)c1 (stereo not given in full),x,x,x,x,n,x
CCCCn1c(CN2CCN(c3cccc(Cl)c3)CC2)nc2c1c(=O)[nH]c(=O)n2C,n,n,n,n,n,n
CC(=O)Nc1ccc(-c2ccnc3c2CC(C(=O)NCc2ccc(N4CCN(C)CC4)cc2)O3)cc1 (stereo not given),x,n,x,x,n,x
COc1c(S(=O)(=O)NCCN2CCOCC2)ccc(Cl)c1Cl,n,n,n,n,x,44
COc1ccccc1-c1ccc(C2[C@@H]3CN(S(=O)(=O)c4ccc(F)cc4)C[C@H]2N3)cc1 (stereo not given in full),x,x,x,x,61!,x
C[C@@H]1CCCCO[C@H](CN(C)S(=O)(=O)c2ccccc2)[C@H](C)CN([C@H](C)CO)C(=O)c2cc(NS(C)(=O)=O)ccc2O1,x,n,x,x,n,x
O=C(N[C@@H]1CC[C@H](CCNS(=O)(=O)c2ccc(F)cc2)O[C@@H]1CO)C1CCC1,x,n,x,x,n,x
Cc1ccc(S(=O)(=O)N(C)C[C@@H]2Oc3ccc(NS(=O)(=O)c4ccccc4)cc3C(=O)N([C@@H](C)CO)C[C@H]2C)cc1,x,n,x,x,n,x
Cc1cccc(-c2ccc([C@@H]3[C@@H](CO)N4C(=O)CN(C(=O)Cc5ccccn5)C[C@@H]34)cc2)c1,x,x,x,x,n,x
CO[C@@H]1CN(C)C(=O)c2ccc(NC(=O)c3cc(C)on3)cc2OC[C@@H](C)N(C(C)=O)C[C@@H]1C,x,n,x,x,n,x
CN1CCc2cc3c(c4c2[C@H]1[C@H](O)c1ccccc1-4)OCO3,n,99,97,n,n,n
CCc1ccc2c(c1)cc(CN(Cc1ccco1)C(C)=O)c1nnnn12,n,x,n,11,n,n
CC(C)n1c(Nc2ccccc2)nc2ccccc21,n,n,91,n,x,n
O=C(O[C@@H]1OC2COC(=O)c3cc(O)c(O)c(O)c3-c3c(cc(O)c(O)c3O)C(=O)O[C@@H]([C@H]1O)[C@@H]2O)c1cc(O)c(O)c(O)c1,x,n,n,x,x,54
O=C(N/N=C/c1ccc(-c2ccccc2[N+](=O)[O-])o1)c1cccnc1,n,n,n,n,n,n
O=C(C[C@@H]1C=C[C@H](NS(=O)(=O)c2ccccc2)[C@H](CO)O1)NCc1ccncn1,x,n,x,x,n,x
CCNC(=O)[C@@H]1[C@@H](CO)[C@@H]2Cn3c(cccc3=O)[C@H]1N2Cc1cc(F)ccc1F,x,x,x,x,n,x
Cc1ccc(CN2C(=O)c3ccccc3Sc3ccc(C(=O)NCCCN4CCOCC4)cc32)cc1,n,n,37,n,n,n
CN(C)CCNC(=O)COc1ccc(C23CC4CC(CC(C4)C2)C3)cc1,n,x,38,n,n,n
Cc1ccc(S(=O)(=O)Nc2ccc3c(c2)C(=O)N([C@H](C)CO)C[C@H](C)[C@@H](CN(C)C(=O)Cc2ccccc2)OCCCC[C@@H](C)O3)cc1,x,n,x,x,n,x
CC(O)CN=c1cc(-c2ccccc2)oc2ccc(Cl)cc12 (stereo not given),n,67,n,n,n,n
OCCN=c1cc(-c2ccccc2)oc2ccc(Cl)cc12,n,82,n,n,x,n
CCN1CCN(CCNC(=O)c2ccc(/C=C3/Sc4ccccc4N(Cc4cccc(Cl)c4)C3=O)cc2)CC1,n,x,39,n,n,n
C[C@H]1CN([C@@H](C)CO)C(=O)c2cc(-c3ccc(F)cc3)cnc2O[C@H]1CN(C)C(=O)c1ccccn1,x,n,x,x,n,x

# Bioassay records (PubChem)
